In all, about 310,000 compounds went through this assay and about 14,000 (4.5%) showed an effect of 50% or more. Effects have a minus sign here. The sample holds strong results, similar compounds and a random draw of the others, so the mix is not that of the screen.
These compounds were tested against human ether-à-go-go-related gene (hERG) potassium channel (human, UniProt Q12809) (assay: primary screen, population patch clamp on CHO cells stably expressing hERG; higher = less effect of the substance).
human ether-à-go-go-related gene (hERG) potassium channel, sequence (Q12809 whole entry, looked up): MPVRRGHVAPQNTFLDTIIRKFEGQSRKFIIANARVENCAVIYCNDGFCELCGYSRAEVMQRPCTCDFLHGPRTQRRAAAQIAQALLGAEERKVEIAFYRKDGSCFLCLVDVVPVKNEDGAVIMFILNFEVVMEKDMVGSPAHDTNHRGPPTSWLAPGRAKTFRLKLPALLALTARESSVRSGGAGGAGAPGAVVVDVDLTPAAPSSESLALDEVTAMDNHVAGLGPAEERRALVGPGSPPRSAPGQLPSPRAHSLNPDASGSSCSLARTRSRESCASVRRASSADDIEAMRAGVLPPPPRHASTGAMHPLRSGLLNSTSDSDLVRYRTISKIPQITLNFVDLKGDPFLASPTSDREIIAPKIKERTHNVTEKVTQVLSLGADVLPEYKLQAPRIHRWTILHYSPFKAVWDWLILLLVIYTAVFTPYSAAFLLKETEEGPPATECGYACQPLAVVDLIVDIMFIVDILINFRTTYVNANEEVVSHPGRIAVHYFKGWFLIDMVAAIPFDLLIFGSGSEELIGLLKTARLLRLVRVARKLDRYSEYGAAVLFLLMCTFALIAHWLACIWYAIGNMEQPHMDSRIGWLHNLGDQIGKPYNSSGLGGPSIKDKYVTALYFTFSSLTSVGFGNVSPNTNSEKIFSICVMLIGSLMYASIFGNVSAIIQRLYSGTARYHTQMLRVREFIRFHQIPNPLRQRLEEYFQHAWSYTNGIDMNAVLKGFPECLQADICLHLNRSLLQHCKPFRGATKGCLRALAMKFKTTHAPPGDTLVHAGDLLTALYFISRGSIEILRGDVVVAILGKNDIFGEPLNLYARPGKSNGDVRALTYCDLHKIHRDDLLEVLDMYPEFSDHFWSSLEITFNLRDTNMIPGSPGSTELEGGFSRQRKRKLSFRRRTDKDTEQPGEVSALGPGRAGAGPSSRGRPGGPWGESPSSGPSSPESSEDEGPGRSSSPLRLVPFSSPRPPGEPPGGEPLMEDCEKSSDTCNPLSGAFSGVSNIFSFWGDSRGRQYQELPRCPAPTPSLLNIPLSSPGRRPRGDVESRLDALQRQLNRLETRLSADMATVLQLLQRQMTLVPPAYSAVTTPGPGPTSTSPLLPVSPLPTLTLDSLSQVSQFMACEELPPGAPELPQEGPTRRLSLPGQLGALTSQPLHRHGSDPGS
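Further: peak tail current of the secondary pulse compared with the same well before compound.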

Structure (SMILES) | hERG current change (%, negative = inhibition) at 10uM
CSc1ccc(CN2CCc3c([nH]c4ccccc34)C2)cc1 | -52.7%
CC(c1ccco1)N(C(=O)c1ccccc1NS(=O)(=O)c1ccc(Cl)c([N+](=O)[O-])c1)c1ccccn1 (centres unmarked) | -6.14%
Cc1cccc(NC(=O)c2ccc(Cl)c(S(=O)(=O)N3CCCCC3)c2)n1 | -71.3%
CCOC(=O)C1(CCCc2ccccc2)CCN(C(=O)c2cc(C)nc(C)n2)CC1 | -16.4%
CN1CCC(OC(=O)COc2ccc(C(C)(C)C)cc2)CC1.Cl | -28.7%
Cc1ccc(NC(=O)Nc2c(Cl)cccc2Cl)cn1 | 14%
Nc1nc2nonc2nc1N | 15.3%
CCN(CC)CCN(C(=O)c1ccc(C(=O)c2ccccc2)cc1)c1nc2c(OC)cccc2s1.Cl | -68%
CCc1ccc(C(=O)COC(=O)CNC(=O)CNC(=O)Cc2ccccc2)cc1 | 9.36%
Cc1cccc(-c2nc(CN3CCCC(C(=O)NC4CCC(C)CC4)C3)c(C)o2)c1 (centres unmarked) | -68.4%
COC(=O)c1c(C)n(Cc2ccccc2)c2ccc(O)cc12 | 14.8%
Oc1ccccc1N1CCN(c2ncnc3scc(-c4ccccc4)c23)CC1 | 4.04%
CC(=O)Nc1ccc(Nc2cc(C)c3ccccc3n2)cc1 | -27.4%
COc1ccc(C2CC(=O)c3cnn(-c4nc(C)cc(C)n4)c3C2)cc1OC (centres unmarked) | -4.84%
Cc1cccn2c(=O)nc(SCC(=O)NCc3ccco3)nc12 | 1.37%
O=C(CN1CCN(c2ccc(F)cc2)CC1)Nc1ccccc1 | 6.74%
Cc1ccc2c(C(=O)CN3CCCC3)c(C)[nH]c2c1 | -6.89%
COc1ccc(N2CCN(C(=O)C3(S(=O)(=O)c4ccc(C)cc4)CC3)CC2)cc1 | -53.7%
O=C(Nc1ccc(O)cc1)c1cc(S(=O)(=O)N2CCCC2)ccc1Cl | -14.9%
N=C1c2ccccc2CN1c1ccc(S(=O)(=O)N2CCCCC2)cc1 | -62.5%
Cc1ccc(C)c(NC(=O)C2C3CCCC2C3c2ccccc2)c1 (centres unmarked) | 6.75%
CN(C)c1ccc(/C=N/NC(=O)c2ccc(Cn3cc(Br)cn3)o2)cc1 | -46.1%
Cc1cc(CN(C)C(=O)c2ccc3nc(Cc4ccccc4F)oc3c2)on1 | -5.71%
O=S(=O)(c1ccccc1)N1CCC(n2nnc3cc(F)ccc32)CC1 | -27.7%
O=C(NCCN1CCOCC1)c1ccc([N+](=O)[O-])cc1[N+](=O)[O-] | -0.151%
O=C(CCNS(=O)(=O)c1cccc2nsnc12)NCCc1ccccc1 | -4.18%
C#CCNc1nc(CC)nc2c1nnn2Cc1ccccc1F | -0.696%

Structure (SMILES) | hERG current change (%, negative = inhibition) at 10uM
CC(NCCOc1ccccc1F)C(=O)Nc1ccc(S(N)(=O)=O)cc1 (centres unmarked) | 13.4%
COCCNC(=O)CN(c1cccc(OC)c1)S(=O)(=O)c1ccc(C)cc1 | -12.2%
O=C(Nc1oc2ccccc2c(=O)c1-c1ccc(Br)cc1)c1ccco1 | -52.5%
Cc1ccc(N2C(=O)C3C4C=CC(C4)C3C2=O)cc1C (centres unmarked) | 13.3%
Cc1ccc2c(c1)C1CN(C)CCC1N2C(=O)c1cccnc1Cl.Cl (centres unmarked) | 1.59%
CC(=O)N1N=C(c2ccccc2)CC1c1ccccc1[N+](=O)[O-] (centres unmarked) | 2.95%
CC1CCN(Cc2c(C(=O)N/N=C/c3cc(Br)ccc3O)nnn2-c2nonc2N)CC1 | 19.9%
Cc1ccc(S(=O)(=O)Nc2c(C(=O)O)[nH]c3ccccc23)c(C)c1 | 8.39%
Oc1ccccc1OCc1nc2ccccc2s1 | -13.7%
COc1ccc(C)cc1S(=O)(=O)NCC(c1ccc2c(c1)OCO2)N1CCOCC1 (centres unmarked) | -13.6%
COCCNC(=S)NN(c1ccccc1)c1ccccc1 | -1.18%
Cc1ccccc1Nc1ncnc2c1cnn2Cc1ccccc1 | -10.8%
Cc1ccn2c(=O)c(NC(=O)COc3ccccc3)c(C)nc2c1 | -56.9%
CC(=O)Nc1ccc(C(=O)CSc2ncn(-c3ccccc3)n2)cc1 | 5.72%
CC(=O)c1ccccc1OCC(O)CN1CCN(C(c2ccccc2)c2ccccc2)CC1 (centres unmarked) | -66.7%
COc1ccc(N2CCN(c3nc4cc(C)ccc4cc3C=O)CC2)cc1 | 16.6%
CCOc1ccc(C(O)(CCC(C)C)C(CN2CCOCC2)c2ccccc2)cc1.Cl (centres unmarked) | 13.3%
Cc1c(C(=O)N2CCN(CCc3ccccc3)CC2)oc2ccccc12 | -72.4%
CCc1cc(C(=O)N(C)CC(=O)Nc2c(Cl)cccc2Cl)sc1C | -2.89%
Cc1ccc(C(=O)NC(C)c2ccc(-n3ccnc3)cc2)c(C)c1 (centres unmarked) | -57.4%
CC(=O)Nc1cc(C(=O)N(C)Cc2ccco2)ccc1Sc1ccc(Cl)cc1 | -66.7%
CC(C)CNc1ncnc2c1sc1nc(N3CCOCC3)c3c(c12)CC(C)(C)OC3 | -4.77%
CCOc1cc2c(cc1OCC)C(c1ccccc1)N(c1ccccc1)C(=O)C2 (centres unmarked) | -6.2%
[N-]=[N+]=NC[C@H](c1ccccc1)N1CCN(Cc2ccccc2)CCC1=O | -0.754%
COc1ccc(F)cc1C(=O)C1CCCN(Cc2cn(C)c3ccccc23)C1 (centres unmarked) | -39.5%
COCCn1c(CN2CCN(C(=O)c3ccco3)CC2)nc2c1c(=O)n(C)c(=O)n2C | -9.04%

— paper PMC4336329 (PLoS ONE, 2015)
